What all share (experiment): qHTS profiling for inhibitors of Plasmodium falciparum proliferation (AID 504749); note: nearly all actives have a fitted effect of over 60% in size
Holding throughout (settings): P. falciparum in erythrocytes, SYBR Green DNA, 72 h; series mostly up to 28.7 µM
Background: Quantitative high-throughput screening tests each substance at several concentrations.

The subject of one assay is 7G8. The gist of the method: (§1)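 Parasite proliferation within erythrocytes, 72 h exposure. Endpoint: SYBR Green I fluorescence after overnight lysis at room temperature. Controls: 0.29 uM artemisinin, DMSO.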
A further assay has as its system AA1029. In a few lines:
as §1

For a further assay, the system named is CP211. In a few lines: as §1
The test system of the next assay is CP215. In a few lines: as §1
The subject of the next assay is CP217. In a few lines: as §1
The next assay concerns CP250. The gist of the method: as §1
For a further assay, the system named is CP252. In a few lines:
as §1

In a further assay the test system is CP256. The gist of the method:
as §1

A further assay has as its system CP291. The gist of the method:
as §1

A further assay relates to CP297. The gist of the method:
as §1

In another assay the test system is CP315. In a few lines:
as §1

The next assay relates to DIV14. The gist of the method: as §1
The next assay concerns DIV17. The gist of the method: as §1
In another assay the test system is Dd2. The gist of the method: as §1
Another assay deals with FAB9. The gist of the method: as §1
Another assay concerns GB4. In a few lines: as §1
The subject of the next assay is ICS. In a few lines:
as §1

A further assay has as its system JCK. In a few lines:
as §1

The subject of a further assay is N140. In a few lines:
as §1

A further assay deals with PC15. In a few lines: as §1

Results filed as inconclusive are left out. Activity calls are given as the source filed them. Calls come from the whole dose curve; as a rule, active = well fitted inhibition curve with a large enough effect; inconclusive = small, poorly fitted or top-dose-only effect; inactive = flat fitted curve, though single readings scatter.
Potency is the fitted concentration of half-maximal effect.

As for `CC(C)(C)NC[C@@H](O)c1ccc(O)c(CO)n1`, the Potency result in the assay with 7G8, in the assay with AA1029, with CP211, in the assay with CP215, with CP217 and in the assay on CP250 was “inactive” each time. Besides, the Potency entry in the assay with CP252, with CP256, in the assay with CP291, in the assay on CP297, in the assay on CP315 and in the assay on DIV14 was “inactive” in each case. For the same molecule, the Potency result in the assay on DIV17, in the assay with Dd2, in the assay on FAB9, in the assay on GB4, with ICS and in the assay on JCK was “inactive” throughout. The Potency result with N140 and in the assay on PC15 was “inactive” throughout.
In the case of `NS(=O)(=O)c1cc2c(cc1Cl)N[C@H](Cc1ccccc1)NS2(=O)=O`, the Potency entry with 7G8, in the assay on AA1029, in the assay on CP211, in the assay with CP215, with CP217 and with CP250 was “inactive” in each case. For the same molecule, the Potency entry with CP252, in the assay on CP256, in the assay with CP291, with CP297, in the assay on CP315 and in the assay with DIV14 was “inactive” each time. For the same molecule, the Potency result with DIV17, in the assay with Dd2, in the assay on FAB9, in the assay with GB4, in the assay with ICS and in the assay with JCK was “inactive” throughout. The Potency result with N140 and with PC15 was “inactive” throughout.
For the molecule `C[C@]12CC[C@H]3c4ccc(O)cc4CC[C@@H]3[C@H]1CC[C@@H]2OC(=O)CCC1CCCC1`, the Potency in the assay on 7G8 is 4.47 µM (active); in the assay on DIV14, 9.53 µM (active); with DIV17, 10.7 µM (active); in the assay on Dd2 it was 14.1 µM (active); with GB4, 12 µM (active); in the assay on ICS it was 3.16 µM (active). Further, the Potency in the assay on N140 and with PC15 was 12.6 µM (active) in each case. For the same molecule, the Potency result with AA1029, in the assay with CP211, with CP215, in the assay on CP217, with CP250 and in the assay with CP252 was “inactive” each time. Further, the Potency result in the assay with CP256, in the assay on CP291, with CP297, in the assay on CP315, in the assay on FAB9 and in the assay with JCK was “inactive” each time.
For the molecule `Cc1cn([C@H]2C[C@H](N=[N+]=[N-])[C@H](CO)O2)c(=O)[nH]c1=O`, the Potency result in the assay on 7G8, in the assay with AA1029, with CP211, in the assay with CP215, in the assay on CP217 and with CP250 was “inactive” in each case. For the same molecule, the Potency result in the assay with CP252, with CP256, with CP291, with CP297, with CP315 and with DIV14 was “inactive” each time. In addition, the Potency entry in the assay with DIV17, in the assay on Dd2, in the assay on FAB9, with GB4, in the assay with ICS and in the assay on JCK was “inactive” each time. For the same molecule, the Potency result in the assay with N140 and with PC15 was “inactive” throughout.

Values taken from PubChem BioAssay (NCATS).
